According to ChEMBL document CHEMBL2218924, “A broad activity screen in support of a chemogenomic map for kinase signalling research and drug discovery” (Biochem J, 2013):

Columns and labels:
[1] = molecular target: Vascular endothelial growth factor receptor 3 (Homo sapiens) (UniProt P35916); settings: at 10 µM
[2] = molecular target: Macrophage colony-stimulating factor 1 receptor (Homo sapiens) (UniProt P07333); settings: at 10 µM
[3] = molecular target: T1, Mitogen-activated protein kinase kinase kinase kinase 2 (Homo sapiens) (UniProt Q12851); settings: at 10 µM
T1 sequence (whole entry): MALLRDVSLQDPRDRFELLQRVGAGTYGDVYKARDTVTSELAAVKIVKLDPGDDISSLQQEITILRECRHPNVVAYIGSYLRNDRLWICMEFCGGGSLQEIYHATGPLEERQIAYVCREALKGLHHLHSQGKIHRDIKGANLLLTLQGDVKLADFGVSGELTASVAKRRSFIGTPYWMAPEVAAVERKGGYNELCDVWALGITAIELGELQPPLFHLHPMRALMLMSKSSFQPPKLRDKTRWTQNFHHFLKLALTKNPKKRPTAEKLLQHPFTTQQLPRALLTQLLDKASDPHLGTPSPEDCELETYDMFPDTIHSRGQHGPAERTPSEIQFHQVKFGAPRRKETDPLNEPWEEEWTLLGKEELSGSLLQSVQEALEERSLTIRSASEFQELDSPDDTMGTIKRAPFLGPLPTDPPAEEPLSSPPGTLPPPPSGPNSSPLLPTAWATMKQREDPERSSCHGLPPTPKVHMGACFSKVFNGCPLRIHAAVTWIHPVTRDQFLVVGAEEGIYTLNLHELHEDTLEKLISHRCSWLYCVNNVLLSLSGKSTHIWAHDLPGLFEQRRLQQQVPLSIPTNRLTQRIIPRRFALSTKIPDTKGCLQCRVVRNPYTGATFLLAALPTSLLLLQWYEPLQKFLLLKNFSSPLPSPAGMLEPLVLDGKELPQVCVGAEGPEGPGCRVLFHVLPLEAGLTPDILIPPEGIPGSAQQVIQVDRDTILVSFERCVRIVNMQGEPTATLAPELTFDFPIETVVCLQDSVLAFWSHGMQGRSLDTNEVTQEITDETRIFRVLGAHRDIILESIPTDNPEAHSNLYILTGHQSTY

[4] = molecular target: Macrophage colony-stimulating factor 1 receptor (Homo sapiens) (UniProt P07333); settings: at 1 µM
[5] = molecular target: Tyrosine-protein kinase Fyn (Homo sapiens) (UniProt P06241); settings: at 1 µM
[6] = molecular target: Tyrosine-protein kinase Fyn (Homo sapiens) (UniProt P06241); settings: at 10 µM
[7] = molecular target: G protein-coupled receptor kinase 6 (Homo sapiens) (UniProt P43250); settings: at 10 µM
[8] = molecular target: Glycogen synthase kinase-3 beta (Homo sapiens) (UniProt P49841); settings: at 1 µM
Glycogen synthase kinase-3 beta (Homo sapiens), sequence (P49841 whole entry, looked up): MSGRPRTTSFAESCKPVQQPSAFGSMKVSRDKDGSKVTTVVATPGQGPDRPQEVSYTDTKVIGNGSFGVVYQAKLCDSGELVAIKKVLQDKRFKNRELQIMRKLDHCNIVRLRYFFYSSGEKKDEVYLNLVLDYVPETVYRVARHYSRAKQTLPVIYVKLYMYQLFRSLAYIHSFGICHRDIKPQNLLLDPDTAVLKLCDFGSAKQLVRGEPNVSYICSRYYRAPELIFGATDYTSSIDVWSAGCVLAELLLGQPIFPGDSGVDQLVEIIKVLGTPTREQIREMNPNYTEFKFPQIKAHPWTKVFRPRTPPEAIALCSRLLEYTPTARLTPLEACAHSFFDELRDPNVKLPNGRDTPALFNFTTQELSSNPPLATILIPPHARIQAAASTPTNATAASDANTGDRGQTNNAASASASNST

[9] = molecular target: Glycogen synthase kinase-3 beta (Homo sapiens) (UniProt P49841); settings: at 10 µM
[10] = molecular target: T2, Rhodopsin kinase GRK7 (Homo sapiens) (UniProt Q8WTQ7); settings: at 1 µM
T2 sequence (whole entry): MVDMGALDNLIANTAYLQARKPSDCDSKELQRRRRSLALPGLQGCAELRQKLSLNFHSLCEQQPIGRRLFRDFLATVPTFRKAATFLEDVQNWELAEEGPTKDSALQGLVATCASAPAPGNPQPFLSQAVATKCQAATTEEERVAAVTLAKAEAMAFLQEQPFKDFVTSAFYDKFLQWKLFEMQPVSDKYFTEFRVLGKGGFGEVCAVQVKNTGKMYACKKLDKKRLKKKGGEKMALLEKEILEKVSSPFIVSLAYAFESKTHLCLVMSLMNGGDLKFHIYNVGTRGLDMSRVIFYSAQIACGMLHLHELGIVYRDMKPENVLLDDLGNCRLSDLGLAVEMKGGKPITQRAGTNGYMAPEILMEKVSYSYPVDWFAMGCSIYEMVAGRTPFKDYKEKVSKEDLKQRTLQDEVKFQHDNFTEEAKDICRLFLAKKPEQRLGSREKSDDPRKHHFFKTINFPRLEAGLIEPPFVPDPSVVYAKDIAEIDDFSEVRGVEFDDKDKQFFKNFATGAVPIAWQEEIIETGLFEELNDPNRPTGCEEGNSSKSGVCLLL

[11] = molecular target: T2, Rhodopsin kinase GRK7 (Homo sapiens); settings: at 10 µM
[12] = molecular target: T1, Mitogen-activated protein kinase kinase kinase kinase 2 (Homo sapiens); settings: at 1 µM
[13] = molecular target: G protein-coupled receptor kinase 5 (Homo sapiens) (UniProt P34947); settings: at 10 µM
G protein-coupled receptor kinase 5 (Homo sapiens), sequence (P34947 whole entry, looked up): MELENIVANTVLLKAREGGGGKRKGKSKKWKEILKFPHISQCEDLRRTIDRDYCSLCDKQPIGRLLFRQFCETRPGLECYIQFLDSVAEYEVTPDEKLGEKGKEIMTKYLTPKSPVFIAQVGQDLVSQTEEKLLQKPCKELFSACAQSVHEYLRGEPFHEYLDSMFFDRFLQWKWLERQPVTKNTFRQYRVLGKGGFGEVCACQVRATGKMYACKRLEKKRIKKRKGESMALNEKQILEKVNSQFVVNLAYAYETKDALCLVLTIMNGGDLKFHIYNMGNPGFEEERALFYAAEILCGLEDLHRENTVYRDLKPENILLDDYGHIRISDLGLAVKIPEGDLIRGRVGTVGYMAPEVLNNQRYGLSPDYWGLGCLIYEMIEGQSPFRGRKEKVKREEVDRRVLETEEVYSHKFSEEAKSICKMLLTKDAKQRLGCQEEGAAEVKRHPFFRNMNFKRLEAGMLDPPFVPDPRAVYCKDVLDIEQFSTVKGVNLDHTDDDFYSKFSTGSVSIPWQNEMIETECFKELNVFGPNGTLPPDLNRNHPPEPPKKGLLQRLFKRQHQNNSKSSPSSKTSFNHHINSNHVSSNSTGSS

[14] = molecular target: Glycogen synthase kinase-3 alpha (Homo sapiens) (UniProt P49840); settings: at 10 µM
[15] = molecular target: Homeodomain-interacting protein kinase 1 (Homo sapiens) (UniProt Q86Z02); settings: at 10 µM
Homeodomain-interacting protein kinase 1 (Homo sapiens), sequence (Q86Z02 whole entry, looked up): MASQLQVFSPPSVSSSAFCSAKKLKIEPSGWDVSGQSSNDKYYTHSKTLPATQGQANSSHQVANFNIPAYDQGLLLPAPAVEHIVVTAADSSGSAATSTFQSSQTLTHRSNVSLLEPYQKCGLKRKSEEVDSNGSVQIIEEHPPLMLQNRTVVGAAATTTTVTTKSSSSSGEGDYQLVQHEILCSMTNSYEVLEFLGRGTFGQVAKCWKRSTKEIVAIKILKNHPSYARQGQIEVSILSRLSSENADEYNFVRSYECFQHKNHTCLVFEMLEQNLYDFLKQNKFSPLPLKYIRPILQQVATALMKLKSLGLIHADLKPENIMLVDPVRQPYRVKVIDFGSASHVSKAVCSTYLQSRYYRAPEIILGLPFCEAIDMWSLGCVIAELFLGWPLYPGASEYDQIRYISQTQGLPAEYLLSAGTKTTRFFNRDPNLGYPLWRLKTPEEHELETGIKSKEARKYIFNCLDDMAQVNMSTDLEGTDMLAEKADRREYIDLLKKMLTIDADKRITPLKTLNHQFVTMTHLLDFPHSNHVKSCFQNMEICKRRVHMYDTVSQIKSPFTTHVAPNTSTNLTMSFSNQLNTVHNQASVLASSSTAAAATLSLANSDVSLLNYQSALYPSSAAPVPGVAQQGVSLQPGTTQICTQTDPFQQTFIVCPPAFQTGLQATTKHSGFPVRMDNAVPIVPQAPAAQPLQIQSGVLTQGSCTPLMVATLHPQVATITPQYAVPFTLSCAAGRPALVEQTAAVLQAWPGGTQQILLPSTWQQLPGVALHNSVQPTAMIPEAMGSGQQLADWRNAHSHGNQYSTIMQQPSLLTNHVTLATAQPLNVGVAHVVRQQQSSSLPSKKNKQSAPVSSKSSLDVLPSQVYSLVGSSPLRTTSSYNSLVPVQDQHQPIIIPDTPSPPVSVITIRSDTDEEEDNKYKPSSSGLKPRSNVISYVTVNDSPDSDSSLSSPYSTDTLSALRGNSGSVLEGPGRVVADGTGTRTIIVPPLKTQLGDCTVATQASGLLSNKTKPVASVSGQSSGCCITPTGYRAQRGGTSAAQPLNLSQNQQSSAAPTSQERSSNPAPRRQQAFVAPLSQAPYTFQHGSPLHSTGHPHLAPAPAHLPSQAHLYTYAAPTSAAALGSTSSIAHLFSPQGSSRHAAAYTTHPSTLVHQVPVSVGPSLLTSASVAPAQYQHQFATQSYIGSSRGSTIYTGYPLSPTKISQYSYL

[16] = molecular target: Homeodomain-interacting protein kinase 2 (Homo sapiens) (UniProt Q9H2X6); settings: at 10 µM
Homeodomain-interacting protein kinase 2 (Homo sapiens), sequence (Q9H2X6 whole entry, looked up): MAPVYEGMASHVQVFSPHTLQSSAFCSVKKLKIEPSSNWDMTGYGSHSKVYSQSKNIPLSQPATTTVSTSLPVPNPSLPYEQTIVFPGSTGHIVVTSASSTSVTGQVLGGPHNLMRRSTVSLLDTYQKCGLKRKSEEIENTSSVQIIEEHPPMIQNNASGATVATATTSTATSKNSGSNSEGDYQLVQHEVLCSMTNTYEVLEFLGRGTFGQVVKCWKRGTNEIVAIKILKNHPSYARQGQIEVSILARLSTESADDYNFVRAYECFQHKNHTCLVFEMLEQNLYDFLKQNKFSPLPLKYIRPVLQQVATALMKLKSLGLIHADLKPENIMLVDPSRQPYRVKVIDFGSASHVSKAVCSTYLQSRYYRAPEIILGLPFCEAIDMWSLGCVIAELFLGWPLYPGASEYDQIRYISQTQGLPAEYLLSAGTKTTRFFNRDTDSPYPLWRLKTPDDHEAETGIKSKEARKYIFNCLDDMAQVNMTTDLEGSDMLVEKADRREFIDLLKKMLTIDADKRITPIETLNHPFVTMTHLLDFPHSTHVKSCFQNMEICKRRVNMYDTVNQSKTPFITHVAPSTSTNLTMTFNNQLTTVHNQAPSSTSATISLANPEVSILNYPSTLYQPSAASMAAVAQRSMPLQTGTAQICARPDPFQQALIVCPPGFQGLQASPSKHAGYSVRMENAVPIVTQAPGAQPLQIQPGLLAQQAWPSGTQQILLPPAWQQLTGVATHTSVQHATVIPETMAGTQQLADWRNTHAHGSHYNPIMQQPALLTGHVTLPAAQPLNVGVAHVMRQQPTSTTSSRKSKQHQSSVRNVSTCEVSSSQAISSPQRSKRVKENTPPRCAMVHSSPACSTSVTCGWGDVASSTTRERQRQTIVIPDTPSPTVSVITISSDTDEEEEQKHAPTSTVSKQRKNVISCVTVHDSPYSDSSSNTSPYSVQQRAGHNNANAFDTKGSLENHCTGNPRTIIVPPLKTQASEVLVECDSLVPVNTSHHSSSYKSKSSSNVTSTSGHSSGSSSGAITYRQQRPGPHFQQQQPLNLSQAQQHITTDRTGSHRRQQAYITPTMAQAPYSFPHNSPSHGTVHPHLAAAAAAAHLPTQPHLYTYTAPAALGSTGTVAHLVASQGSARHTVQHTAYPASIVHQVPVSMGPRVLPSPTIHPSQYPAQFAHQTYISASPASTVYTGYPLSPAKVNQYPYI

[17] = molecular target: Glycogen synthase kinase-3 alpha (Homo sapiens) (UniProt P49840); settings: at 1 µM
[18] = molecular target: Homeodomain-interacting protein kinase 1 (Homo sapiens) (UniProt Q86Z02); settings: at 1 µM
[19] = molecular target: Homeodomain-interacting protein kinase 2 (Homo sapiens) (UniProt Q9H2X6); settings: at 1 µM
[20] = molecular target: Homeodomain-interacting protein kinase 3 (Homo sapiens) (UniProt Q9H422); settings: at 1 µM
Homeodomain-interacting protein kinase 3 (Homo sapiens), sequence (Q9H422 whole entry, looked up): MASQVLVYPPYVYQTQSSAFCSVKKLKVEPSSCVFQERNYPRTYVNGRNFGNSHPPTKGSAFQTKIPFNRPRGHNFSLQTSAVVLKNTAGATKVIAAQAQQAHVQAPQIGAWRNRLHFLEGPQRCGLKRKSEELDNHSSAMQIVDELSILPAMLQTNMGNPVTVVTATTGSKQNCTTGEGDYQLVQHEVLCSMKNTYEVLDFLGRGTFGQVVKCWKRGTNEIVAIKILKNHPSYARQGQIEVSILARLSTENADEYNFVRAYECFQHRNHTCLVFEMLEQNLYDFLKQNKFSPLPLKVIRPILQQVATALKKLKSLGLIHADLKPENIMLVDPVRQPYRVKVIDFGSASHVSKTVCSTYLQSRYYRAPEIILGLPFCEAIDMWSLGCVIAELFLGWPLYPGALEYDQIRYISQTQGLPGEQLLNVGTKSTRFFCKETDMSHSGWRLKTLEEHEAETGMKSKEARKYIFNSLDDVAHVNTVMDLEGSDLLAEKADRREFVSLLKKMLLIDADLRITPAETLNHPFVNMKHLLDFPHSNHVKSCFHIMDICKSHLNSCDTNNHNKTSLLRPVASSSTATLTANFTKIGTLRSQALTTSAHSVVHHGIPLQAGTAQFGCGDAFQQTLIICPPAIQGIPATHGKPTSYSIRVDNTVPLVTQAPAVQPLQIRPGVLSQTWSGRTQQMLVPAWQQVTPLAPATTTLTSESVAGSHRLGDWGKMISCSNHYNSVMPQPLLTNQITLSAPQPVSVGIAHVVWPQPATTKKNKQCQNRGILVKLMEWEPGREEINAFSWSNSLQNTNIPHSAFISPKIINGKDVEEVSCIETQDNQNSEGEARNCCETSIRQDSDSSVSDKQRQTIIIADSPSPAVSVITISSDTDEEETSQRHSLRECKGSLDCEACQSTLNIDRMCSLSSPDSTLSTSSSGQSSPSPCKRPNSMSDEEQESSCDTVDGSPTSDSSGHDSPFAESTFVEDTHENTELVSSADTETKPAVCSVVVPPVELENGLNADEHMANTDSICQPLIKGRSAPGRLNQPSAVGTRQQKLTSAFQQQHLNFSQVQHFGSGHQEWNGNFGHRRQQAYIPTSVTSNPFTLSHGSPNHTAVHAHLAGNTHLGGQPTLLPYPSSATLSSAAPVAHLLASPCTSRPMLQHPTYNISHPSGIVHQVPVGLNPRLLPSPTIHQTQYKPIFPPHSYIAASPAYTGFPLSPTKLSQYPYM

## CCOc1nc(NC(=O)Cc2cc(OC)ccc2OC)cc(N)c1C#N
[1]
  residual activity: 64%
[2]
  residual activity: 53%
[3]
  residual activity: 72%

## NC(=O)c1ccc(-c2nc(-c3ccc4c(c3)OCCO4)c(-c3ccccn3)[nH]2)cc1
[1]
  residual activity: 46%
[4]
  residual activity: 74%
[2]
  residual activity: 64%
[5]
  residual activity: 81%
[6]
  residual activity: 83%
[3]
  residual activity: 94%
[7]
  residual activity: 88%
[8]
  residual activity: 117%
[9]
  residual activity: 98%

## O=C1Nc2ccccc2/C1=C\c1c(Cl)[nH]c2ccccc12
[1]
  residual activity: 8%
[4]
  residual activity: 79%
[2]
  residual activity: 27%
[5]
  residual activity: 81%
[6]
  residual activity: 59%
[3]
  residual activity: 69%
[10]
  residual activity: 99%
[11]
  residual activity: 87%
[8]
  residual activity: 141%
[9]
  residual activity: 80%

## CSc1nc(-c2ccc(F)cc2)c(-c2ccnc(NC(C)c3ccccc3)c2)[nH]1 (centres undefined)
[1]
  residual activity: 64%
[2]
  residual activity: 41%
[5]
  residual activity: 87%
[6]
  residual activity: 69%
[12]
  residual activity: 75%
[3]
  residual activity: 56%
[13]
  residual activity: 91%
[14]
  residual activity: 96%
[15]
  residual activity: 97%
[16]
  residual activity: 86%

## O=c1cc(N2CCOCC2)oc2c(-c3ccccc3)cccc12
[1]
  residual activity: 72%
[4]
  residual activity: 66%
[2]
  residual activity: 62%
[3]
  residual activity: 70%
[7]
  residual activity: 77%
[11]
  residual activity: 81%

## CCCCc1c(-c2ccc(O)cc2)[nH]c2nccnc12
[1]
  residual activity: 2%
[2]
  residual activity: 6%
[5]
  residual activity: 43%
[6]
  residual activity: 11%
[12]
  residual activity: 7%
[3]
  residual activity: 4%
[13]
  residual activity: 90%
[7]
  residual activity: 90%
[10]
  residual activity: 86%
[11]
  residual activity: 87%
[17]
  residual activity: 62%
[14]
  residual activity: 20%
[8]
  residual activity: 79%
[9]
  residual activity: 73%
[16]
  residual activity: 62%

## NCCNc1ncc(C(N)=O)c(Nc2cccc(C(F)(F)F)c2)n1
[1]
  residual activity: 48%
[4]
  residual activity: 57%
[2]
  residual activity: 4%
[12]
  residual activity: 13%
[3]
  residual activity: 0%
[13]
  residual activity: 79%
[7]
  residual activity: 73%
[9]
  residual activity: 26%

## O=S(=O)(NCCNC/C=C/c1ccc(Br)cc1)c1cccc2cnccc12
[1]
  residual activity: 26%
[4]
  residual activity: 116%
[5]
  residual activity: 75%
[6]
  residual activity: 55%
[12]
  residual activity: 76%
[3]
  residual activity: 42%
[7]
  residual activity: 81%
[11]
  residual activity: 58%

## COc1cc2c(cc1OC)-c1n[nH]c(Nc3cccc(F)c3)c1C2
[4]
  residual activity: 1%
[2]
  residual activity: 0%
[5]
  residual activity: 16%
[6]
  residual activity: 0%
[3]
  residual activity: 44%
[7]
  residual activity: 81%
[11]
  residual activity: 80%
[17]
  residual activity: 115%
[14]
  residual activity: 108%
[9]
  residual activity: 75%

## O=C(c1ccccc1)c1ccc(N2CCOCC2)cc1O
[1]
  residual activity: 85%
[4]
  residual activity: 75%
[2]
  residual activity: 55%
[12]
  residual activity: 95%
[3]
  residual activity: 89%
[7]
  residual activity: 88%
[11]
  residual activity: 95%
[17]
  residual activity: 91%
[14]
  residual activity: 121%
[8]
  residual activity: 96%
[9]
  residual activity: 87%
[18]
  residual activity: 98%
[15]
  residual activity: 97%
[19]
  residual activity: 97%
[16]
  residual activity: 94%
[20]
  residual activity: 87%

## Oc1cccc(-c2nc(N3CCOCC3)c3oc4ncccc4c3n2)c1
[4]
  residual activity: 78%
[2]
  residual activity: 80%
[5]
  residual activity: 82%
[6]
  residual activity: 88%
[3]
  residual activity: 85%
[10]
  residual activity: 93%
[11]
  residual activity: 94%
[14]
  residual activity: 127%
[19]
  residual activity: 84%
[16]
  residual activity: 89%
[20]
  residual activity: 93%

## Nc1nccc(-c2c(-c3ccc(F)cc3)ncn2C2CCNCC2)n1
[1]
  residual activity: 10%
[12]
  residual activity: 82%
[3]
  residual activity: 61%
[9]
  residual activity: 64%
[15]
  residual activity: 82%
[16]
  residual activity: 62%

## Nc1ncnc2c1cnn2-c1ccccc1
[1]
  residual activity: 82%
[2]
  residual activity: 67%
[5]
  residual activity: 79%
[6]
  residual activity: 58%
[12]
  residual activity: 100%
[7]
  residual activity: 93%
[11]
  residual activity: 94%
[14]
  residual activity: 140%
[8]
  residual activity: 84%
[19]
  residual activity: 101%
[16]
  residual activity: 95%
[20]
  residual activity: 99%

## CCN1/C(=C/C(C)=O)Sc2ccc(OC)cc21
[1]
  residual activity: 65%
[4]
  residual activity: 81%
[2]
  residual activity: 66%
[5]
  residual activity: 80%
[12]
  residual activity: 74%
[3]
  residual activity: 55%
[7]
  residual activity: 79%
[14]
  residual activity: 34%
[9]
  residual activity: 63%
[20]
  residual activity: 82%

## N#C/C(=C\c1ccc(O)c(O)c1)C(=O)NCc1ccccc1
[4]
  residual activity: 67%
[2]
  residual activity: 81%
[6]
  residual activity: 80%
[3]
  residual activity: 85%
[19]
  residual activity: 101%

## Fc1ccc(-c2nc3n(c2-c2ccncc2)CCS3)cc1
[1]
  residual activity: 43%
[4]
  residual activity: 90%
[2]
  residual activity: 84%
[5]
  residual activity: 92%
[6]
  residual activity: 83%
[3]
  residual activity: 83%
[17]
  residual activity: 88%
[14]
  residual activity: 88%
[16]
  residual activity: 91%

## COc1ccc(COc2ccc(Cc3cnc(N)nc3N)cc2OC)cc1
[1]
  residual activity: 115%
[3]
  residual activity: 63%
[17]
  residual activity: 120%
[14]
  residual activity: 119%
[9]
  residual activity: 80%

## O=S(=O)(c1cccc2cnccc12)N1CCCNCC1
[1]
  residual activity: 52%
[3]
  residual activity: 83%
[8]
  residual activity: 136%

## COc1ccc(CNC(=O)Nc2ncc([N+](=O)[O-])s2)cc1
[1]
  residual activity: 17%
[4]
  residual activity: 77%
[2]
  residual activity: 58%
[5]
  residual activity: 105%
[8]
  residual activity: 28%
[9]
  residual activity: 14%

## COc1ccc(Cl)cc1NC(=O)Nc1cc(C)nc2ccccc12
[1]
  residual activity: 93%
[4]
  residual activity: 89%
[2]
  residual activity: 73%
[12]
  residual activity: 93%
[3]
  residual activity: 77%
[7]
  residual activity: 92%
[10]
  residual activity: 99%
[11]
  residual activity: 88%
[18]
  residual activity: 97%
[19]
  residual activity: 98%
[16]
  residual activity: 87%
[20]
  residual activity: 99%

## N#C/C(=C1/Nc2ccccc2S1)c1ccnc(NCCc2cccnc2)n1
[1]
  residual activity: 22%
[4]
  residual activity: 70%
[2]
  residual activity: 31%
[12]
  residual activity: 79%
[3]
  residual activity: 18%
[17]
  residual activity: 1%
[14]
  residual activity: -1%
[8]
  residual activity: 8%
[9]
  residual activity: 1%
[19]
  residual activity: 47%
[16]
  residual activity: 6%
[20]
  residual activity: 88%

## O=C(Nc1nc2ccccc2n1CCN1CCOCC1)c1cccc([N+](=O)[O-])c1
[1]
  residual activity: 40%
[4]
  residual activity: 8%
[2]
  residual activity: 5%
[12]
  residual activity: 70%
[3]
  residual activity: 67%
[13]
  residual activity: 85%
[11]
  residual activity: 79%
[17]
  residual activity: 113%
[14]
  residual activity: 116%

## CC(C)[C@H](CO)Nc1nc(Nc2cc(N)cc(Cl)c2)c2ncn(C(C)C)c2n1
[1]
  residual activity: 3%
[4]
  residual activity: 55%
[2]
  residual activity: 21%
[5]
  residual activity: 9%
[6]
  residual activity: 0%
[13]
  residual activity: 44%
[7]
  residual activity: 40%
[10]
  residual activity: 58%
[11]
  residual activity: 10%
[17]
  residual activity: 80%
[14]
  residual activity: 28%
[15]
  residual activity: 60%
[19]
  residual activity: 86%
[16]
  residual activity: 32%
